This passage reports growth results from PubChem BioAssay (NCI).

This is part of a sample that, as a whole, favours compounds with a hit. Of some 83,000 tested, about 20% had one in any assay.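 Percent growth is the endpoint: 0 to 100 indicates growth inhibition (40 means 60% inhibition), 0 means no net growth, and negative values indicate cell death.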 A number with no mark means an inactive call. The source made the active and inactive calls. Rule for the calls: active = growth percent below 10; inactive = the rest.

One experiment relates to MDA-MB-231 breast. Put plainly: NCI-60 one-dose screen, 48 h (100 = growth as untreated, 0 = no growth, -100 = all killed). The conditions noted are these: 10 µM unless noted.
In the case of `COc1cc(-c2nn(C(C)(C)C)cc2-c2ccnc(NCCCNS(=O)(=O)c3cccc(F)c3)n2)ccc1Cl`, the growth is 61%.

As to `Cc1ccc2c(c1)C(=O)/C(=C/c1cccc(F)c1)S2`, the growth was 99.8%. Same read-out and setting: for `CCCC(=O)NC(c1cccnc1)c1cc(C(C)(C)C)c2cccnc2c1O` (centres undefined) the value was 34.6%; for `CCN(CC)CCn1c2ccc(O)cc2c2sc3cc(OC)ccc3c(=O)c21`, 31.6%; for `Cn1cc(-c2nc(N)nnc2-c2c[nH]c3ccccc23)c2cc(Br)ccc21`, 34.2%.

`C=C(C)[C@@H]1CC[C@]2(COCCCNCCC#N)CC[C@]3(C)[C@H](CC[C@@H]4[C@@]5(C)CC[C@H](OCCCNCCC#N)C(C)(C)[C@@H]5CC[C@]43C)[C@@H]12`: the growth is 54.8%.

`CCNC(=O)N1CCc2cc(OC)c(OCCc3ccc(OC)c(N)c3)cc2C1c1ccc(C)cc1C` (centres undefined): the growth is 15%.

Turning to `CC1(C)CC[C@]2(C(=O)N3CCOCC3)CC[C@]3(C)C(=CC[C@@H]4[C@@]5(C)C/C(=C/c6ccccn6)C(=O)C(C)(C)[C@@H]5CC[C@]43C)[C@@H]2C1`, the growth is 55.2%. As for `O=C(Nc1nc2ccc([N+](=O)[O-])cc2s1)Nc1ccccc1Br`, the growth was 72.7%. As for `CC1=N[C@@H]2CN(C(=O)OC(C)(C)C)C[C@@H]2n2c1cc1ccccc1c2=O`, the growth is 96.1%. `Cc1[nH]c(C(=O)Nc2ccccc2OCc2cccc(C(=O)N3CCC[C@@H](N)C3)c2)c(Cl)c1Cl`: the growth was -75.8% (active).

Consider `Cc1cc(-c2ccc(Cl)cc2)n(Cc2nnc(SCC(=O)Nc3ccc(S(N)(=O)=O)cc3)n2-c2ccc([N+](=O)[O-])cc2)n1`, for which the growth was 93.3%. On the same count and under the same terms, with `Cc1c(F)cc(C(N)=O)cc1NCC(=O)Nc1ccc([N+](=O)[O-])cc1` the figure was 89.8%; with `COc1cc(-c2ccc3ncnc(NCc4ccccc4)c3c2)cnc1OC`, 41.5%. For `CCNC(=O)N1CCc2cc(OC)c(OCCc3ccc(OC)c(N)c3)cc2C1c1cc(C)c(C)cc1C` (centres undefined), the growth was 53.1%. For `O=C1[C@H]2Cc3c([nH]c4ccccc34)[C@@H](c3ccc(Br)cc3)N2C(=O)CN1C1CCN(CC2CCCCC2)CC1`, the growth is -94.8% (active).

`COC(=O)c1ccc(NC2=C/C(=N/S(=O)(=O)c3ccc(C(=O)O)cc3)c3ccccc3C2=O)cc1`: the growth was -21.6% (active). On to `COc1ccc(CCOc2cc3c(cc2OC)CCN(C(=O)NCc2cocn2)C3c2ccc(C)cc2C)cc1` (centres undefined), for which the growth was 20.5%. As to `Cc1ccc(C(=O)NN2C(=O)/C(=C/C=C/c3ccco3)SC2=S)cc1`, the growth was 96.7%.

Regarding `COc1ccc(/C=C/C(=O)c2cccc(NC(=O)CSc3nc4ccccc4c(=O)n3-c3ccccc3)c2)cc1OC`, the growth was 97.3%. The same measure, in the same setting: with `C[C@H]1c2[nH]c3ccccc3c2C[C@H]2C(=O)N(CCCCCCC(=O)NO)CC(=O)N21` the figure was 78.5%; with `C=CCOc1cccc(/C=C2\SC(=S)N(C3CC(=O)N(c4ccc(Br)cc4)C3=O)C2=O)c1` (centres undefined), 96.3%.

As for `CC(C)(C)c1ccc(-c2nnc(-c3nc4ccccc4nc3Cl)o2)cc1`, the growth was 90.5%. Same read-out and setting: for `Nc1nc(-c2cccc([N+](=O)[O-])c2)c(N=Nc2ccc(Br)cc2)s1` the value was -46.6% (active). `CCNC(=O)N1CCc2cc(OC)c(OCCc3ccc(OC)cc3)cc2C1c1ccc(OC)cc1C` (centres undefined): the growth is 19.7%. Turning to `COc1ccc(-c2nc(C(Cl)Cl)nc3cc(-c4ccccc4)nn23)cc1`, the growth was 6.65% (active).

The subject of another experiment is RXF 393 renal. The description is as above. To be noted: 10 µM unless noted.
Take `O=C(Nc1ccc2c(ccn2Cc2ccccn2)c1)c1ccnnc1`: the growth is 59.3%.

For `N#C/C(=C\c1ccc(-c2ccc(Cl)cc2Cl)o1)c1ccc(F)cc1`, the growth was 67.5%. Still for that read-out and setting: for `COc1ccc(/C(N)=N/C(N)=N/c2nc3ccccc3s2)cc1` the value was 65.7%; for `Nc1nc(-c2cccc([N+](=O)[O-])c2)c(N=Nc2ccccc2)s1`, -16.3% (active); for `CNC(=O)c1cc(Oc2ccc3nc(NC(=O)c4cc(N5CCOCC5)cc(C(F)(F)F)c4)sc3c2)ccn1`, -9.02% (active). Consider `C=C(C)[C@@H]1CC[C@]2(COP(=O)(OCC)OCC)CC[C@]3(C)[C@H](CC[C@@H]4[C@@]5(C)CCCNC(C)(C)[C@@H]5CC[C@]43C)[C@@H]12`, for which the growth was -8.28% (active). For the compound `CCCn1cnc2c(c1=N)C(c1ccc(F)cc1)c1sc3c(CC)cccc3c1O2` (centres undefined), the growth is -17.3% (active).

Regarding `CC1(C)[C@@H](O)CC[C@]2(C)[C@H]3CC[C@@H]4[C@H]5[C@H](C(=O)/C=C\c6ccc([N+](=O)[O-])cc6)CC[C@]5(O)CC[C@@]4(C)[C@]3(C)CC[C@@H]12`, the growth was -7.82% (active). Consider `c1cc(-c2nc3ccc4[nH]ncc4c3c3c2CCCC3)[nH]n1`, for which the growth was 38%. Turning to `O=C(CSc1nc2ccccc2c(=O)n1-c1ccccc1)Nc1ccc(-c2nc3ccc([N+](=O)[O-])cc3[nH]2)cc1`, the growth is 64.5%. Same read-out and setting: with `C[C@@H](Nc1ncnc2ccc(-c3cnc(Cl)c(NS(C)(=O)=O)c3)cc12)c1ccccc1` the figure was -17.5% (active); with `CC(=O)Nc1cccc(Nc2nc(N[C@H](C)c3ccccc3)c3ccccc3n2)c1`, -5.79% (active); with `COc1cc(-c2nn(C(C)(C)C)cc2-c2ccnc(NCCCNS(=O)(=O)c3cccc(F)c3)n2)ccc1Cl`, -0.456% (active). The same measure, in the same setting: with `Cc1ccc2c(c1)C(=O)/C(=C/c1cccc(F)c1)S2` the figure was 96.6%; with `CCCC(=O)NC(c1cccnc1)c1cc(C(C)(C)C)c2cccnc2c1O` (centres undefined), 53.6%. For `CCN(CC)CCn1c2ccc(O)cc2c2sc3cc(OC)ccc3c(=O)c21`, the growth is 35%. Same read-out and setting: for `Cn1cc(-c2nc(N)nnc2-c2c[nH]c3ccccc23)c2cc(Br)ccc21` the value was 7.61% (active). Still for that read-out and setting: for `C=C(C)[C@@H]1CC[C@]2(COCCCNCCC#N)CC[C@]3(C)[C@H](CC[C@@H]4[C@@]5(C)CC[C@H](OCCCNCCC#N)C(C)(C)[C@@H]5CC[C@]43C)[C@@H]12` the value was -9.12% (active). Same read-out and setting: with `CCNC(=O)N1CCc2cc(OC)c(OCCc3ccc(OC)c(N)c3)cc2C1c1ccc(C)cc1C` (centres undefined) the figure was 7.54% (active). On to `CC1(C)CC[C@]2(C(=O)N3CCOCC3)CC[C@]3(C)C(=CC[C@@H]4[C@@]5(C)C/C(=C/c6ccccn6)C(=O)C(C)(C)[C@@H]5CC[C@]43C)[C@@H]2C1`, for which the growth is 3.83% (active). Same read-out and setting: with `O=C(Nc1nc2ccc([N+](=O)[O-])cc2s1)Nc1ccccc1Br` the figure was 62.2%; with `CC1=N[C@@H]2CN(C(=O)OC(C)(C)C)C[C@@H]2n2c1cc1ccccc1c2=O`, 110%. On to `Cc1[nH]c(C(=O)Nc2ccccc2OCc2cccc(C(=O)N3CCC[C@@H](N)C3)c2)c(Cl)c1Cl`, for which the growth is -87.6% (active). `Cc1cc(-c2ccc(Cl)cc2)n(Cc2nnc(SCC(=O)Nc3ccc(S(N)(=O)=O)cc3)n2-c2ccc([N+](=O)[O-])cc2)n1`: the growth was 75.9%. With `Cc1c(F)cc(C(N)=O)cc1NCC(=O)Nc1ccc([N+](=O)[O-])cc1`, the growth was 45.5%. For `COc1cc(-c2ccc3ncnc(NCc4ccccc4)c3c2)cnc1OC`, the growth was -18.3% (active). Regarding `CCNC(=O)N1CCc2cc(OC)c(OCCc3ccc(OC)c(N)c3)cc2C1c1cc(C)c(C)cc1C` (centres undefined), the growth was 22.5%. The same measure, in the same setting: with `O=C1[C@H]2Cc3c([nH]c4ccccc34)[C@@H](c3ccc(Br)cc3)N2C(=O)CN1C1CCN(CC2CCCCC2)CC1` the figure was -96% (active). Same read-out and setting: for `COC(=O)c1ccc(NC2=C/C(=N/S(=O)(=O)c3ccc(C(=O)O)cc3)c3ccccc3C2=O)cc1` the value was -14.6% (active); for `COc1ccc(CCOc2cc3c(cc2OC)CCN(C(=O)NCc2cocn2)C3c2ccc(C)cc2C)cc1` (centres undefined), 1.12% (active). Still for that read-out and setting: for `Cc1ccc(C(=O)NN2C(=O)/C(=C/C=C/c3ccco3)SC2=S)cc1` the value was 131%; for `COc1ccc(/C=C/C(=O)c2cccc(NC(=O)CSc3nc4ccccc4c(=O)n3-c3ccccc3)c2)cc1OC`, 97.7%.

In the case of `C[C@H]1c2[nH]c3ccccc3c2C[C@H]2C(=O)N(CCCCCCC(=O)NO)CC(=O)N21`, the growth was 93%. Still for that read-out and setting: for `C=CCOc1cccc(/C=C2\SC(=S)N(C3CC(=O)N(c4ccc(Br)cc4)C3=O)C2=O)c1` (centres undefined) the value was 132%; for `CC(C)(C)c1ccc(-c2nnc(-c3nc4ccccc4nc3Cl)o2)cc1`, 88.4%.

As to `Nc1nc(-c2cccc([N+](=O)[O-])c2)c(N=Nc2ccc(Br)cc2)s1`, the growth was -92.3% (active). For the compound `CCNC(=O)N1CCc2cc(OC)c(OCCc3ccc(OC)cc3)cc2C1c1ccc(OC)cc1C` (centres undefined), the growth is -12.7% (active). On the same count and under the same terms, for `COc1ccc(-c2nc(C(Cl)Cl)nc3cc(-c4ccccc4)nn23)cc1` the value was -82.1% (active).
